Data published in the supplement of paper PMC12494721.
Structures can show the parent of a compound that is named as a salt.

Test system: Clostridium sporogenes DSM 1664
Test: growth (OD595) fold change vs plate DMSO controls (fold change (ratio)); higher = more growth
Conditions: incubation time: 27 h, anaerobic, 37 °C
Method in brief: (§1)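 The measure reported is growth, taken as fold change against the median of DMSO controls on the same plate. Anaerobic mGAM cultures in 96-well plates (27 h, 37 °C) were read at 595 nm, blank-subtracted, corrected for compound background using 20 µM compound solutions in water, and multiplied by a calibration factor of 5 to give OD. Any fold change above 1.5 became NA, and 2 biological replicates were averaged.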

**Q.** `OC(c1cc(C(F)(F)F)nc2c(C(F)(F)F)cccc12)C1CCCCN1` (stereo unspecified) [Mefloquine hydrochloride] (20 µM) was tested. Which growth did it give?
**A.** Its growth is 0.869.

**Q.** With `Cc1cc(C(C)(C)CC(C)(C)C)ccc1OCCOCC[N+](C)(C)Cc1ccccc1` [Methyl benzethonium chloride] (20 µM) as the molecule, how does the growth read?
**A.** Its growth is 0.896.

**Q.** How did the growth turn out when `O=C1CN(/N=C/c2ccc([N+](=O)[O-])o2)C(=O)N1` [Nitrofurantoin] (20 µM) was run?
**A.** Its growth is 1.01.

**Q.** Which growth does the source give for `CCCCCCCCNC(C)C(O)c1ccc(SC(C)C)cc1` (stereo unspecified) [Suloctidil] (20 µM) here?
**A.** Its growth is 1.12.

**Q.** For `CC(C)(c1cc(Br)c(O)c(Br)c1)c1cc(Br)c(O)c(Br)c1` (20 µM), which growth is on record?
**A.** Its growth is 0.

**Q.** `Nc1ncn(C2OC(CO)C(O)C2O)c(=O)n1` (stereo unspecified) [Azacytidine-5] (20 µM) was tested. Which growth did it give?
**A.** The growth was 1.02.

**Q.** For `COc1cc(Cc2cnc(N)nc2N)cc(OC)c1OC` [Trimethoprim] (20 µM), which growth is on record?
**A.** Its growth is 1.03.

**Q.** Which growth does the source give for `CC(C)/N=c1\cc2n(-c3ccc(Cl)cc3)c3ccccc3nc-2cc1Nc1ccc(Cl)cc1` [Clofazimine] (20 µM) here?
**A.** The growth was 0.239.

**Q.** For `O=C(O)[C@H]1/C(=C/CO)O[C@@H]2CC(=O)N21` [Clavulanate potassium salt] (20 µM), which growth is on record?
**A.** Its growth is 0.883.

**Q.** For `CC(C)(C)CC(C)(C)c1ccc(OCCOCC[N+](C)(C)Cc2ccccc2)cc1` [Benzethonium chloride] (20 µM), which growth is on record?
**A.** The growth was 0.869.

Test system: Escherichia coli IAI1
Test: as above
Conditions: incubation time: 27 h, anaerobic, 37 °C
Method in brief: as §1

**Q.** `CN(CCOc1ccc(NS(C)(=O)=O)cc1)CCc1ccc(NS(C)(=O)=O)cc1` [Dofetilide] (20 µM) was tested. Which growth did it give?
**A.** The growth was 0.972.

**Q.** How did the growth turn out when `OC(c1cc(C(F)(F)F)nc2c(C(F)(F)F)cccc12)C1CCCCN1` (stereo unspecified) [Mefloquine hydrochloride] (20 µM) was run?
**A.** The growth was 0.858.

**Q.** Which growth does the source give for `COc1cc2nc(N3CCN(C(=O)c4ccco4)CC3)nc(N)c2cc1OC` [Prazosin hydrochloride] (20 µM) here?
**A.** Its growth is 1.09.

**Q.** With `CCc1c2c(nc3ccc(OC(=O)N4CCC(N5CCCCC5)CC4)cc13)-c1cc3c(c(=O)n1C2)COC(=O)[C@]3(O)CC` [Irinotecan hydrochloride trihydrate] (20 µM) as the molecule, how does the growth read?
**A.** The growth was 1.05.

**Q.** With `O=C(O)CCNC(=O)c1ccccc1` [Betamipron] (20 µM) as the molecule, how does the growth read?
**A.** The growth was 0.817.

**Q.** How did the growth turn out when `Cc1cc(C(C)(C)CC(C)(C)C)ccc1OCCOCC[N+](C)(C)Cc1ccccc1` [Methyl benzethonium chloride] (20 µM) was run?
**A.** The growth was 1.13.

**Q.** For `CCN1CCN(C(=O)N[C@@H](C(=O)N[C@@H]2C(=O)N3C(C(=O)O)=C(CSc4nnnn4C)CS[C@H]23)c2ccc(O)cc2)C(=O)C1=O` [Cefoperazone dihydrate] (20 µM), which growth is on record?
**A.** Its growth is 0.0154.

**Q.** With `CN(C)CCCN1c2ccccc2CCc2ccccc21` [Imipramine hydrochloride] (20 µM) as the molecule, how does the growth read?
**A.** The growth was 1.15.

**Q.** Which growth does the source give for `CCOC(=O)C1=C(C)NC(C)=C(C(=O)OC)C1c1cccc(Cl)c1Cl` (stereo unspecified) [Felodipine] (20 µM) here?
**A.** The growth was 1.09.

**Q.** `CCOC(=O)C1=C(COCCN)NC(C)=C(C(=O)OC)C1c1ccccc1Cl` (stereo unspecified) [Amlodipine] (20 µM) was tested. Which growth did it give?
**A.** Its growth is 1.

**Q.** `O=C(O)c1cn(C2CC2)c2cc(N3CCNCC3)c(F)cc2c1=O` [Ciprofloxacin hydrochloride monohydrate] (20 µM) was tested. Which growth did it give?
**A.** Its growth is 0.

**Q.** With `Nc1ccn([C@@H]2CS[C@H](CO)O2)c(=O)n1` [Lamivudine] (20 µM) as the molecule, how does the growth read?
**A.** Its growth is 0.995.

**Q.** `COc1ccc(CCN(C)CCCC(C#N)(c2ccc(OC)c(OC)c2)C(C)C)cc1OC` (stereo unspecified) [Verapamil hydrochloride] (20 µM) was tested. Which growth did it give?
**A.** The growth was 1.13.

**Q.** With `CC[C@]12CCCN3CCc4c(n(c5ccccc45)[C@@](O)(C(=O)OC)C1)[C@@H]32` [Vincamine] (20 µM) as the molecule, how does the growth read?
**A.** The growth was 1.01.

**Q.** How did the growth turn out when `Cc1noc(NS(=O)(=O)c2ccc(N)cc2)c1C` [Sulfisoxazole] (20 µM) was run?
**A.** Its growth is 1.03.

**Q.** With `O=C1CN(/N=C/c2ccc([N+](=O)[O-])o2)C(=O)N1` [Nitrofurantoin] (20 µM) as the molecule, how does the growth read?
**A.** Its growth is 0.997.

**Q.** `C=C[C@H]1CN2CC[C@H]1C[C@@H]2[C@@H](O)c1ccnc2ccc(OC)cc12` [Quinidine hydrochloride monohydrate] (20 µM) was tested. Which growth did it give?
**A.** Its growth is 1.01.

**Q.** With `O=C1C(CC[S+]([O-])c2ccccc2)C(=O)N(c2ccccc2)N1c1ccccc1` (stereo unspecified) [Sulfinpyrazone] (20 µM) as the molecule, how does the growth read?
**A.** The growth was 0.972.

**Q.** How did the growth turn out when `CCCCCCCCNC(C)C(O)c1ccc(SC(C)C)cc1` (stereo unspecified) [Suloctidil] (20 µM) was run?
**A.** Its growth is 1.08.

**Q.** Which growth does the source give for `CC(=O)Nc1ccc(O)cc1` [Acetaminophen] (20 µM) here?
**A.** The growth was 0.986.

**Q.** How did the growth turn out when `CC(C)(c1cc(Br)c(O)c(Br)c1)c1cc(Br)c(O)c(Br)c1` (20 µM) was run?
**A.** The growth was 1.04.
